For seven molecules, Potency, outcome and activity change, positive = activation results are on record in PubChem BioAssay (Tox21).

A number with no mark means an inactive call. Records with an inconclusive call do not appear. Calls of active or inactive are those of the source. Unless noted, calls follow the shape of the dose curve; as a rule, active = well fitted curve in the direction sought with a large enough effect in the repeat runs; inconclusive = weak or mixed curves; inactive = no such curve, though single readings can be large; an effect the other way counts as inactive or inconclusive.

Assay [1] can be described thus: qHTS assay to identify small molecule antagonists of the estrogen related receptor (ERR) signaling pathway from Tox21 library - cell viability counter screen (AID 1224834). Also: nearly all actives have a fitted effect of over 30% in size. A digest of the protocol: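 Viability readout (CellTiter-Fluor fluorescence, 30 min at 37 C) multiplexed with the ERR assay; cells treated 17.5 h at 37 C with compounds delivered in DMSO.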
Background: qHTS replaces the single test concentration by a dilution series.

The target of assay [2] is Luciferin 4-monooxygenase (Photinus pyralis) (UniProt P08659). In words: qHTS assay to identify small molecule inhibitors of firefly luciferase (AID 1224835). Also: nearly all actives have a fitted effect of over 25% in size. Also: potency is read from the fitted curve at half-maximal effect. A digest of the protocol: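 Quantitative HTS format; KM concentrations of both substrates. Purified P. pyralis FLuc activity quantified from luminescence images.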
Luciferin 4-monooxygenase (Photinus pyralis), sequence (P08659 whole entry, looked up): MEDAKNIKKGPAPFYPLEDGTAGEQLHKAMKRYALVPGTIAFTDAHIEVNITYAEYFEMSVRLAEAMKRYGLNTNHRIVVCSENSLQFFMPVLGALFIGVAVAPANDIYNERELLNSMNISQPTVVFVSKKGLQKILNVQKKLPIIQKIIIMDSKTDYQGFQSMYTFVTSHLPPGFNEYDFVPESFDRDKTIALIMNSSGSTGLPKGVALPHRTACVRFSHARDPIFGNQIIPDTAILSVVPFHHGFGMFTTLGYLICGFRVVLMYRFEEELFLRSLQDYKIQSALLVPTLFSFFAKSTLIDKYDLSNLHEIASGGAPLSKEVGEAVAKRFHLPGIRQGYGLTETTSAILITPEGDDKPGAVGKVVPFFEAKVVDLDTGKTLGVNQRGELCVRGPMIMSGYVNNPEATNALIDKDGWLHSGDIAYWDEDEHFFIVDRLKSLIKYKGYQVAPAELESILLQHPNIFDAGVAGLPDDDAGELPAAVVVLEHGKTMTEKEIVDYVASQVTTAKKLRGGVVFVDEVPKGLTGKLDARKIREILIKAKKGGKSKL
Assay [3] is described as follows: qHTS assay to identify small molecule agonists of the constitutive androstane receptor (CAR) signaling pathway - cell viability counter screen (AID 1224836). Also: nearly all actives have a fitted effect of over 45% in size. A digest of the protocol:
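Multiplexed viability check: HepG2-CYP2B6-hCAR cells, 15-point compound dosing, 0.75 uM PK11195 final, 23 h at 37 C, CellTiter-Fluor fluorescence.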

Assay [4] in a line: qHTS assay to identify small molecule antagonists of the constitutive androstane receptor (CAR) signaling pathway - cell viability counter screen (AID 1224837). Also: nearly all actives have a fitted effect of over 45% in size. A digest of the protocol:
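Fluorescence from CellTiter-Fluor served as the viability signal. Human hepatoma HepG2 cells stably bearing hCAR and CYP2B6-2.2kb received compound plus CITCO (50 nM final) for 23 hr.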

Assay [5] addresses Nuclear receptor subfamily 1 group I member 3 (Homo sapiens) (UniProt Q14994). In words: qHTS assay to identify small molecule antagonists of the constitutive androstane receptor (CAR) signaling pathway (AID 1224838).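 Also: HepG2 cells stably expressing hCAR with CYP2B6 luciferase reporter stimulated by CITCO; nearly all actives have a fitted effect of over 40% in size.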 A digest of the protocol: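 Quantitative HTS in double-stable HepG2-CYP2B6-hCAR cells. After 4 h plating, cells get compound (15 concentrations) and CITCO at 50 nM final, incubate 24 h at 37 C, then ONE-Glo luminescence is read.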

Assay [6] has the same target. Put plainly: qHTS assay to identify small molecule agonists of the constitutive androstane receptor (CAR) signaling pathway (AID 1224839). Also: nearly all actives have a fitted effect of over 15% in size. Also: potency is read from the fitted curve at half-maximal effect.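 As to activation: HepG2 cells stably carrying human CAR and a CYP2B6 luciferase reporter.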 In a few lines:
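Using human hepatoma HepG2 cells engineered with hCAR and a CYP2B6-2.2kb reporter, 15-concentration compound series were incubated 24 h alongside PK11195 at 0.75 uM final, with luminescence quantified afterwards.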

Assay [7] is described as follows: qHTS assay to identify small molecule antagonists of the estrogen related receptor signaling pathway with the pleiotropic PPARgamma coactivator (PGC) from Tox21 10K library - cell viability counter screen (AID 1224840; active = well fitted cell-killing curve with a large enough effect in the repeat runs, not every such curve was filed as active; also: nearly all actives have a fitted effect of over 40% in size). In a few lines: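 Compounds in DMSO, alongside positive and negative controls, were pinned onto PGC/ERR cells (2,000 per well). Exposure lasted 17.5 hours at 37 C, followed by a 30-minute CellTiter-Fluor incubation and fluorescence reading.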

The nature of assay [8]: qHTS assay to identify small molecule antagonists of the estrogen related receptor signaling pathway with the pleiotropic PPARgamma coactivator (PGC) from Tox21 10K library (AID 1224841; call rule not given here; also: actives are mostly falling curves and most rising ones were filed inactive; nearly all actives have a fitted effect of over 50% in size). A digest of the protocol:
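Compound exposure ran 18 hours at 37 C in PGC/ERR cells (2,000/well) that had first rested 6 hours in a 37 C/5% CO2 incubator. Luciferase activity was then detected with One-Glo after a 30-minute room-temperature step.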

Assay [9] is described as follows: qHTS assay to identify small molecule agonists of the estrogen related receptor signaling pathway with the pleiotropic PPARgamma coactivator (PGC) from Tox21 10K library (AID 1224842). Also: nearly all actives have a fitted effect of over 15% in size. Also: potency is read from the fitted curve at half-maximal effect. A digest of the protocol: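 PGC/ERR reporter cells (NTP line) were seeded 2,000 per well, rested 6 h at 37 C/5% CO2, then pin-dosed with compounds in DMSO for 18 h at 37 C; luciferase read by One-Glo luminescence after 30 min at room temperature.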

Assay [10] concerns the target Thyrotropin receptor (Homo sapiens) (UniProt P16473). Put plainly: qHTS assay to identify small molecule agonists of the thyroid stimulating hormone receptor (TSHR) signaling pathway (AID 1224843; calls by dose curve; also: nearly all actives have a fitted effect of over 45% in size). In a few lines: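 TSHR-expressing HEK293 cells (800 per well) were exposed to compounds for 30 min at room temperature. cAMP was then detected by HTRF competition with cAMP-d2 and anti-cAMP cryptate, read after 1 h at room temperature. Fifteen concentrations, triplicate.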

Assay [11] can be described thus: qHTS assay to identify small molecule agonists of the hypoxia (HIF-1) signaling pathway - cell viability counter screen (AID 1224844; calls by dose curve; also: nearly all actives have a fitted effect of over 50% in size). A digest of the protocol:
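Luminescent ATP content (CellTiter-Glo, 30 min, room temperature) served as the viability measure in HRE-bla ME-180 cells exposed to compounds for 17 hrs in low-serum medium (0.5% dialyzed FBS).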

Assay [12] is described as follows: qHTS assay to identify small molecule agonists of H2AX (AID 1224845; active = well fitted activation curve with a large enough effect in the signal ratio in the repeat runs, not every such curve was filed as active; the % refers to the signal ratio). A digest of the protocol:
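Wild-type CHO-K1 cells plated overnight, then exposed 3 hr at 37C to compounds at 15 concentrations (0.76% DMSO). Lysed, then HTRF anti-pH2AX(S139)-cryptate/anti-H2AX-d2 detection after 24 hr at room temperature; emissions 665 and 620 nm.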

Assay [13] in a line: qHTS assay to identify small molecule agonists of the hypoxia (HIF-1) signaling pathway (AID 1224846; active = well fitted activation curve with a large enough effect in the signal ratio in the repeat runs, not every such curve was filed as active; the % refers to the signal ratio). In a few lines: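 Measured by blue/green FRET after loading CCF4-AM: beta-lactamase expressed from a hypoxia response element in ME-180 cells. Test agents were delivered in DMSO and left 17 hrs; cells had been plated 5 hrs earlier in low-serum (0.5% dialyzed FBS) medium.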

A short description of assay [14]: qHTS assay to identify small molecule agonists of H2AX - cell viability counter screen (AID 1224847; calls by dose curve; also: top concentration of the series differs between compounds; nearly all actives have a fitted effect of over 30% in size). A digest of the protocol:
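After overnight plating of 1000 CHO-K1 cells per well, a 15-concentration compound series was applied for 3 hr at 37C. Luminescence from CellTiter-Glo, read following 30 min at room temperature, reflected cell viability.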

Assay [15] in a line: qHTS assay to identify small molecule antagonists of the estrogen related receptor (ERR) signaling pathway from Tox21 library (AID 1224848). Also: nearly all actives have a fitted effect of over 50% in size. In a few lines: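 Cells: ERR line, 2,000/well; 6 h preincubation 37 C/5% CO2. Cpd in DMSO via pin tool; 18 h, 37 C. ONE-Glo, 30 min RT, luminescence.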
Assay [16] can be described thus: qHTS assay to identify small molecule agonists of the estrogen related receptor (ERR) signaling pathway from Tox21 library (AID 1224849; calls by dose curve; also: nearly all actives have a fitted effect of over 15% in size). The following applies: ERR reporter cell line, ONE-Glo luciferase, 18 h; at 92.4 µM (top of the series) unless noted. In a few lines:
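We plated ERR reporter cells, waited 6 h, added compounds in DMSO by pin tool and incubated them 18 h at 37 C. ONE-Glo was then added and luminescence read after 30 min.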

Assay [17] in a line: qHTS RealTime-Glo MT Cell Viability Assay in HepG2 cells - 24 hour (AID 1224867). Also: nearly all actives have a fitted effect of over 50% in size. A digest of the protocol:
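Cell number in HepG2 cultures estimated from NanoLuc luminescence generated by metabolic reduction of a prosubstrate by living cells. The homogeneous, nonlytic format allowed repeated reads at 0, 8, 16, 24, 32 and 40 h of compound exposure.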

A short description of assay [18]: qHTS RealTime-Glo MT Cell Viability Assay in HEK293 cells - 32 hour (AID 1224868). In a few lines: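 Homogeneous bioluminescent viability format in HEK293 cells (600 cells/well). Following 5 h at 37 C/5% CO2, 23 nL compound was pintooled; the signal was measured repeatedly during 40 h incubation.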
Assay [19] is described as follows: A CellTox Green Cytotoxicity Assay to monitor cytotoxicity in HEK293 cells - 0 hour (AID 1224869). Also: nearly all actives have a fitted effect of over 50% in size. In a few lines:
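Each value comes from one timepoint of a single continuous run in which HEK293 cells with CellTox Green were exposed to compound for up to 40 h at 37 C, dye fluorescence rising with cell death.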

The nature of assay [20]: qHTS RealTime-Glo MT Cell Viability Assay in HepG2 cells - 40 hour (AID 1224870). Also: nearly all actives have a fitted effect of over 50% in size. A digest of the protocol:
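HepG2 cells mixed with RealTime-Glo MT reagents (NanoLuc plus cell-permeant prosubstrate) were seeded at 600 cells/well, incubated 5 h at 37 C/5% CO2, then pinned with compounds in DMSO; nonlytic luminescence tracked viability during 40 h treatment.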
% is scaled to controls: 0 for no effect and ±100 for the full control effect.

Thyrotropin receptor (Homo sapiens), sequence (P16473 whole entry, looked up): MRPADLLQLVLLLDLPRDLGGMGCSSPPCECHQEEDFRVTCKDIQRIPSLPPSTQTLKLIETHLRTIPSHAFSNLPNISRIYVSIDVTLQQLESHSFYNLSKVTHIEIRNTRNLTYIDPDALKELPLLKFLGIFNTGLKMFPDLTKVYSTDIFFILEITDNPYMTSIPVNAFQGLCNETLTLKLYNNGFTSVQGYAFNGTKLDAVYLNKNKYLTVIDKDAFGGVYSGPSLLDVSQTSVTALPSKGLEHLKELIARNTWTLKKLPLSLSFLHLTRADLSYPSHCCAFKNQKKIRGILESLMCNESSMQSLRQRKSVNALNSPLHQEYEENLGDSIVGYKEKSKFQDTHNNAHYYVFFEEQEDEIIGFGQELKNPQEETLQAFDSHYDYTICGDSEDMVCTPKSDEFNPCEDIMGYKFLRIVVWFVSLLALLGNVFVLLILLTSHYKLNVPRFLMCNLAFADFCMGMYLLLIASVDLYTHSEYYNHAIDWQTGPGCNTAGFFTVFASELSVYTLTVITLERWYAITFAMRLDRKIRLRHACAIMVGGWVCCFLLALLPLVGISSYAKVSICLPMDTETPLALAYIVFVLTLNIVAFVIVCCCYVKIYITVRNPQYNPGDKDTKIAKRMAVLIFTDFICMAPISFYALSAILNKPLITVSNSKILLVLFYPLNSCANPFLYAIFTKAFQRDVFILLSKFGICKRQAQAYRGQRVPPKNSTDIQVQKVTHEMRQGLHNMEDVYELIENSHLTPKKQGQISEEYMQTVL
Nuclear receptor subfamily 1 group I member 3 (Homo sapiens), sequence (Q14994 whole entry, looked up): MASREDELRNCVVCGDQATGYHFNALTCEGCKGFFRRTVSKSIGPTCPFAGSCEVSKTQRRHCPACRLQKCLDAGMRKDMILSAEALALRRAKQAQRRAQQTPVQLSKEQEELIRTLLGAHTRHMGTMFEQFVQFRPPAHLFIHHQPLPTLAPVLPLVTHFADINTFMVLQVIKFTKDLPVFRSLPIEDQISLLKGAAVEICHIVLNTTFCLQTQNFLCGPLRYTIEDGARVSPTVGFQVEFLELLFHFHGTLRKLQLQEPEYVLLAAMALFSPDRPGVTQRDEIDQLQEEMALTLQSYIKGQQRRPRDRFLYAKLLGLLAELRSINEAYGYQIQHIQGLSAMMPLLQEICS

`CC(CO)CO`: the Potency result in assay [1], in assay [2], in assay [3], in assay [4], in assay [5] and in [6] was “inactive” throughout. The Potency result in assay [7], in assay [8], in assay [9], in assay [10], in assay [11] and in assay [12] was “inactive” throughout. The Potency result in assay [14], in [15], in assay [17], in assay [18], in [19] and in assay [20] was “inactive” each time. In addition, the result in [13] was inactive. Further, the activity change, positive = activation in assay [16] is 0.194%.
`CCCCCC#CC(=O)OC`: the Potency entry in assay [1], in assay [2], in [3], in [4], in assay [5] and in assay [6] was “inactive” each time. In addition, the Potency entry in [7], in assay [8], in assay [9], in assay [10], in assay [11] and in assay [12] was “inactive” in each case. The Potency entry in assay [14], in assay [15], in assay [17], in assay [19] and in assay [20] was “inactive” in each case. For the same molecule, in [13], the outcome was inactive.
Take `COc1ccccc1Oc1c(NS(=O)(=O)c2ccc(C(C)(C)C)cc2)nc(-c2ncccn2)nc1OCCO`: the Potency entry in assay [1], in assay [2], in [3], in [4], in assay [5] and in assay [6] was “inactive” each time. The Potency result in assay [7], in assay [8], in [9], in [10], in assay [11] and in assay [12] was “inactive” each time. Moreover, the Potency entry in assay [17], in assay [18], in assay [19] and in assay [20] was “inactive” each time. In addition, the call in assay [13] was inactive. For the same molecule, the activity change, positive = activation in [16] was -21.1% [at 42.5 µM].
Consider `O=C1c2ccccc2C(=O)C1c1ccc(Br)cc1`, for which the Potency result in assay [1], in assay [3], in assay [4], in assay [5], in assay [7] and in assay [8] was “inactive” in each case. Further, the Potency entry in assay [10], in assay [11], in [14], in assay [15], in assay [17] and in [18] was “inactive” throughout. In addition, the Potency entry in assay [19] was “inactive”. Also, the Potency is 3.47 µM (active) in [2], 29.8 µM (active) in [6] and 13.3 µM (active) in assay [9]. Besides, the outcome in assay [13] was inactive. In addition, the activity change, positive = activation in [16] is 99.8% [at 42.5 µM] (active).
For `CCOC(=O)C1=C(C)NC(C)=C(C(=O)OC)C1c1cccc(Cl)c1Cl` (stereo not given), the Potency result in assay [1], in assay [2], in [3], in [4], in assay [5] and in [6] was “inactive” throughout. Moreover, the Potency entry in [7], in assay [8], in assay [9], in [10], in assay [11] and in assay [14] was “inactive” in each case. Besides, in assay [19], the Potency entry is “inactive”. In addition, in assay [13], the molecule was called inactive. Further, the activity change, positive = activation in [16] is -28.7% [at 42.5 µM].
In the case of `C[C@H]1C[C@H](O)c2ccsc2S1(=O)=O`, the Potency result in assay [1], in assay [2], in assay [3], in assay [4], in [5] and in [6] was “inactive” each time. The Potency entry in assay [7], in [8], in [9], in [10], in assay [11] and in assay [12] was “inactive” throughout. The Potency result in assay [14], in assay [15], in assay [17], in assay [18], in [19] and in assay [20] was “inactive” each time. The molecule was called inactive in assay [13]. Also, the activity change, positive = activation in [16] is 5.62% [at 42.5 µM].
Consider `C=C1c2cccc(O)c2C(O)=C2C(=O)[C@]3(O)C(O)=C(C(N)=O)C(=O)[C@@H](N(C)C)[C@@H]3[C@@H](O)[C@H]12`, for which the Potency result in assay [1], in [2], in assay [3], in [4], in assay [5] and in assay [6] was “inactive” in each case. In addition, the Potency result in assay [7], in [8], in assay [9], in assay [11], in assay [12] and in assay [14] was “inactive” in each case. The Potency entry in assay [17], in assay [18] and in assay [19] was “inactive” each time. Further, the activity change, positive = activation in [16] was -14.2% [at 42.5 µM].
